22 sequences from the supplement of paper PMC6555819 can be followed below.

For the assay, the system named is RARb homodimer (NR concentration 270 nM). In words: PBM binding z-score (relative to random genomic background probes); higher = stronger binding; sequences stand for … in GC…GCGATTGACAGCGTAGAATGAAGG
Put shortly: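 For binding z-scores, the reference was random background probes on custom Agilent 4×180K protein-binding microarrays. These arrays were incubated 1 h with ligand-free nuclear receptor dimers in PBS pH 7.4, 2% milk, 0.02% Triton X-100, 1 mM DTT, 0.2 mg/mL BSA and 0.4 mg/ml salmon testes DNA. Fluorescence was scanned after antibody detection of each partner (one per run) and regression-normalized.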
On to ACTAGCAGGCCACGGGTCACTCAAGATTAGTCCG, for which the PBM binding z-score was found to be 2.64.
With CCGACTGGGGCAAAGGTGACCATACTCAGTACGA the figure was 1.44; with TGAATGAGGCTAAAGATCAGGGAACGTGGCGTCG, -0.821; with TCTTGCAGATCAACAGGAGGTTAAGAAAGATCGA, 0.407.
With TAGCCTAGGTCACGCGGGCCAGTATAGTGTCGGC the figure was 3.49.
With GATACAGGGTCAAGGCCAGAGTGCGCGTATTGAT the figure was 3.82; with TCATAGAGGTAAATGCTAGGTGAAAGTCCGATCT, 0.335; with TCTCGGAGGATACGAAAGGTCAGAGCTCGACATC, 4.38.
The sequence ATACCAAGGTGATCGTGAGGTAGTTGATACTAAC returned a PBM binding z-score of 0.262.
With ATCTCTAGGCAAGACTCAGTTCAGTGAAGAACGC the figure was 0.298.
With GTACCAAGGTGAGTAGGTCGTTGATGAGTAGGCG the figure was 1.15.
With CCTCGGAGGACAACAGGAGGTCAGAGCGGCCAGA the figure was 3.6; with TCTGGTAGATCAATAGAGGTTAAGAAAGTGCGCT, 1.43.
For GCGACTGGGGCAAAGCAGGTTACAATAAGGTTGG, the PBM binding z-score amounted to 1.15.
With CCGACTGGGGCATAAGGTTACCACAAGCCAGCCC the figure was 1.92.
With ATATGTAGGTTAAGGGTCATACAGGTTGGTTCGC the figure was 4.12.
With ACTATTAGTTGACTAAGGGCAACCGATACGACGC the figure was 1.55; with TCTTGTAGATCAACACGAGGTTAAGAAAGATCGA, 0.596; with TCGAGTAGCTTAGGGGCATTCAGAATGGCGTCGA, 0.0653.
TCAATGAGGTTATAAGATCAGGGAACGTTGCAAA had a PBM binding z-score of 0.57.
With CCTACTGGGCCACGAAAGGTCATTGTTTCAGTGA the figure was 4.64; with GATACAGGGCCAGCTAGAGGCCAGAGTATGGAAA, 0.561.
